The text below walks through data of ChEMBL document CHEMBL4513216, “Probing the Open Global Health Chemical Diversity Library for Multistage-Active Starting Points for Next-Generation Antimalarials” (ACS Infect Dis, 2020).

Among all 68,000 compounds or so, about 2,700 (4%) showed an effect of 50% or more. The entries come from a sample that favours strong results as a whole.

The test system of the assay is Plasmodium berghei. Nature of the assay: Screen against P. berghei liver stage (PbLuc), transformed with Luciferase, at 2uM. The class given is functional, HepG2. The following applies: tested at 2 uM.
As for `Cc1cnc(N2C(=O)CSC2c2ccc(N(C)C)cc2)s1` (stereo unspecified), the INHIBITION was -8.23%. Then `CC(CO)(NCc1noc(Cc2ccccc2)n1)C1CCCCC1` (stereo unspecified), with -69.13%; and `COCC(=O)N1CCC2(CC1)COCCN2Cc1ccc(F)cc1`, with -5.65%. Then `CCCC(C)NCc1cnc(-c2cccc(C)c2)nc1` (stereo unspecified), with 56.47%. Then `CN(Cc1noc(C2CC2)n1)C1CCCN(c2cccnn2)C1` (stereo unspecified), with -13.24%; and `CC(C)c1ccc(CN2C(=O)C3(CCNCC3)Nc3ccccc32)cc1`, with 6.72%. Take `Cc1ccc(C(=O)N(C)CC(=O)Nc2cccc(C)n2)cn1`: the INHIBITION was 23.76%. Then `O=C1NCCN(CC2CC2)C12CCN(Cc1ccco1)CC2`, with 61.9%; and `CCc1nc(CN2CCN(C(=O)c3csnn3)CC2)cs1`, with 32.64%; and `CC(C(=O)N1CCC(Nc2cccnn2)CC1)n1ccnc1` (stereo unspecified), with -12.48%. `CC(=O)N1CCN(Cc2csc(-c3cnn(C)c3)n2)CC1`: the INHIBITION was -6.3%. Then `CC(C)CN1CCNC(=O)C12CCN(S(=O)(=O)c1ccc(F)cc1)CC2`, with 55.66%. Then `Cc1nc2cc(O)nn2c(C)c1CCC(=O)N(C)Cc1cscn1`, with -1.73%. Then `Cc1cc(C(C)(O)CNC(=O)c2ccc(Br)o2)c(C)o1` (stereo unspecified), with 27.32%. Regarding `CCN(CC)C(=O)[C@@H]1C[C@H](n2cc(-c3cccc(OC)c3)nn2)CN1`, the INHIBITION is given as 36.28%.

For the molecule `Cc1cnc(N2CCC3(CC2)CN(c2ccsc2)C(=O)CO3)nc1`, the INHIBITION was found to be -38.48%.

On to `CCNC(=O)C1CCN(Cc2ccccc2OCC(F)(F)F)CC1`, for which the INHIBITION turned out to be 8.59%. Then `NC(=O)CN1CCCC1c1csc(Nc2cnccn2)n1` (stereo unspecified), with -20.73%. Then `CN(C)C(=O)CN1C[C@H]2CN(Cc3cccc(F)c3)C(=O)[C@H]2C1`, with 53.98%; and `Cc1cc(C)n(CC2CCCN2C(=O)c2ccc3c(c2)OCCO3)n1` (stereo unspecified), with 4.07%. Then `Cc1ccc(-c2c(-c3ccccc3)ncn2CCCN2CCOCC2)o1`, with 33.9%; and `CC(CCNC(=O)NCCc1ccncc1)c1ccccc1` (stereo unspecified), with 54.29%. On to `Cc1cnc(CNC(=O)[C@@]23CCO[C@@H]2CCNC3)cn1`, for which the INHIBITION was determined as 62.6%. `CCC(CO)N(Cc1ccc(C(=O)O)cc1)Cc1ccsc1` (stereo unspecified): the INHIBITION came out at 2.17%. Then `Cn1c(C2CCCN2C(=O)c2cn(CCN)nn2)nc2ccccc21` (stereo unspecified), with -6.44%.

In the case of `c1csc(-c2nc(CNCCn3cccn3)cs2)c1`, the INHIBITION is on record as 4.18%. Then `Cc1ccc(-c2ncc(C(=O)N3CCC[C@H](N)C3)c(O)n2)cc1`, with 63.1%. Consider `CCCNC(=O)C1CCN(Cc2csc(CC)n2)CC1`, for which the INHIBITION is listed as 36.64%. Then `O=C(NCC(=O)N1CCN(c2ccccc2)CC1)c1sccc1C1CC1`, with -31.42%. Then `Cc1cccc(C(C)CNS(=O)(=O)CCCC#N)c1` (stereo unspecified), with 16.95%; and `Cn1ccnc1CN1CCN(CC(=O)NCc2ccccc2F)CC1`, with 26.09%.

In the case of `CC1CCCCN1C(=O)COc1nc(C(C)(C)C)no1` (stereo unspecified), the INHIBITION is 47.04%.

As for `CC(C)c1nc(CN2CCc3onc(-c4cccc(F)c4)c3C2)no1`, the INHIBITION was found to be -18.57%. Then `CCN(C)C(=O)c1cc(-c2ccn(C(C)C)n2)n2ccccc12`, with -8.84%.

On to `Cc1nc(N(Cc2ccncc2)CC2CCCO2)c2ccsc2n1` (stereo unspecified), for which the INHIBITION is reported as -59.39%. Then `COc1ccc(N(C)C(=O)C2CN(C)CCO2)cc1F` (stereo unspecified), with 71.05%. Then `C=C(C)CN(CC)Cc1nc(CC)no1`, with 29.39%.

Turning to `Cc1nnsc1C(=O)N1C[C@@H]2CC[C@H]1CN(c1cnccn1)C2`, the INHIBITION is given as 28.73%. Then `COc1ccc(OC)c(C2CCN(C(=O)C3CCOCC3)C2)c1` (stereo unspecified), with 48.21%; and `CC1CCN(CC(O)CNc2ccccn2)CC1` (stereo unspecified), with 39.95%.

Take `CCNC(=O)CN1CCc2c(Br)ccc(F)c2C1`: the INHIBITION was -25.78%. Then `Cn1c(-c2ccccc2Cl)nc2cc(C(=O)NCC3(CO)CC3)cnc21`, with 58.53%; and `O=C1NCCCCC1Sc1n[nH]c(=O)n1C1CC1` (stereo unspecified), with -5.76%. Take `COc1ccc(S(=O)(=O)NCCCc2nnc3nc(C)cc(C)n23)cc1`: the INHIBITION turned out to be 12.7%.

Turning to `CC(C)CCN(C(=O)c1cc2c([nH]c1=O)CCCC2=O)C1CC1`, the INHIBITION is 0.12%. Then `Cc1occc1-c1nc(NC2CCCC2)ncc1-c1ccccn1`, with 11.97%; and `CS(=O)(=O)Cc1nc(CN2CCc3ccccc3CC2)cs1`, with 41.05%. For `COCCN(CC1CC1)c1nc(CCN)nc2sc(C)c(C)c12`, the INHIBITION worked out at 13.65%. Then `CNC(=O)CN1CCC(c2nn(C)c(=O)n2-c2ccccc2)CC1`, with 16.93%; and `O=C(Cc1cccs1)NCC1(O)CCSC1` (stereo unspecified), with -2.22%; and `CN(C)C(=O)CN1C[C@H]2CC[C@@H](C1)N(Cc1ccccc1OCCO)C2`, with 5.28%.
